Only some compounds are listed: those with a hit (about 2.3% of all), similar ones and a draw of the others.
IL2 activator: activators of IL-2; IL-2 activation reporter assay, cell-based qHTS; stimulated with anti-CD3/CD4/CD28 beads; in transgenic mouse T cells; activation, % (series mostly up to about 46 µM); 360,000 compounds, 0.065% hits; AID 652025; in the data active = activation above about 50%; inconclusive = mostly about 30% to 49%
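Unstimulated transgenic mouse T cells; 60-min compound exposure; bead-based TCR/CD4/CD28 stimulation; 18 h culture, 37 degrees C; dual fluorescence (EGFP, DsRed) plate cytometry.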
Nrf2 activator: Nrf2 pathway activation; AID 624171; 410,000 compounds, 0.31% hits; Potency, µM (series often up to 46.1 µM), hits mostly activators; AREc32 ARE-luciferase reporter (MCF7-derived line), luminescence, 24 h; also: nearly all actives have a fitted effect of over 65% in size
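Nrf2 activation is followed as ARE-luciferase induction in the AREc32 line after one day of compound treatment; luminescence is read with Steady-Glo.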
A549 viability: kills or reduces viability of A549 cells in Nrf2 counter-screen. A549 ARE-Fluc cells, CellTiter-Fluor viability, 18-24 h. Potency, µM (top dose mostly 46 µM), hits mostly inhibitors. 390,000 compounds, 0.16% hits. AID 504648
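A549 ARE_Fluc cells in 5% FBS OPTI-MEM were exposed to compounds in concentration-response for 18-24 h at 37 deg C. Viability was read by CellTiter-Fluor fluorescence (Ex 405/Em 525) after 30 min, before the luciferase read.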
Nrf2 inh: blocks Nrf2 signaling | 360,000 compounds, 2.1% hits | A549 ARE-Fluc reporter, luciferase luminescence, 18-24 h | Potency, µM (series often up to 46 µM), usual class: inhibitors | AID 504444; also: nearly all actives have a fitted effect of over 60% in size
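Quantitative HTS in A549 cells stably bearing an antioxidant response element-firefly luciferase construct. Inhibition of Nrf2-driven transcription was scored by luminescence after 18-24 h of compound exposure at 37 °C.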
Of the large screens only hits and unclear results are named; the others gave an inactive call. Unless noted, calls follow the shape of the dose curve; as a rule, active = well fitted curve in the direction sought with a large enough effect; inconclusive = small, poorly fitted or top-dose-only effect, or another doubt; inactive = no such curve, though single readings can be large; an effect the other way counts as inactive or inconclusive.

O=C(CN1CCOCC1)NN=Cc1ccc([N+](=O)[O-])o1	none (no result: A549 viability, Nrf2 inh)
Cc1cc(C(=O)N2CCN(c3cccc(Cl)c3)CC2)c2c(C)nn(-c3ccccc3Cl)c2n1	Nrf2 inh 18µM (no result: IL2 activator)
CN(Cc1ccc(C(C)(C)C)cc1)C(=O)C1CCN(C(=O)Nc2ccccc2)CC1	Nrf2 inh 21µM
CCN(Cc1ccccc1)Cc1c(O)ccc2oc(C)c(C(=O)Nc3ccccc3C)c12	none (no result: IL2 activator)
COc1ccc(C(=O)C2CCCN(Cc3cnc(N4CCOCC4)s3)C2)cc1F (configuration not stated)	Nrf2 inh inconclusive
Cc1ccc(NS(=O)(=O)c2ccc(C(=O)N3CCCCCCC3)cc2)cc1	Nrf2 inh 21µM
CCS(=O)(=O)N1CCCC(C(=O)c2ccc(OC)cc2C)C1 (configuration not stated)	none
CCCN1CNc2c(c(=O)[nH]c(=S)n2CCc2ccc(OCC)c(OCC)c2)C1	none (no result: IL2 activator, Nrf2 activator)
COc1cc2[nH]c3c(N4CCN(c5ccc(Cl)cc5)CC4)ncnc3c2cc1OC	Nrf2 inh inconclusive
COc1cc(CN2CCc3ccccc3C2)ccc1O	Nrf2 inh 7.3µM
O=C(Nc1nccs1)c1ccc(S(=O)(=O)NCC2CCCCC2)cc1	Nrf2 inh 13µM
COc1ccc(Oc2c(Cl)cnn(-c3ccc(C)cc3)c2=O)cc1	Nrf2 activator 12.6µM (no result: Nrf2 inh)
CCn1c2ccccc2c2cc(NC(=O)COC(=O)c3cc(OC)c(OC)cc3OC)ccc21	Nrf2 inh 16µM
CCOc1ccc(CNC(=O)Cn2cc3c(n2)-c2c(oc(C(=O)N4CCOCC4)c2C)CC3)cc1	Nrf2 inh inconclusive (no result: IL2 activator)
FC(F)(F)c1cnc(NNC(=S)Nc2ccc(Cl)cc2)c(Cl)c1	A549 viability inconclusive, Nrf2 inh 11.6µM
CCOc1ccccc1NC(=O)CSc1nc2ccccc2c2nc(CCn3cncc3C)nn12	none (no result: IL2 activator, Nrf2 inh)
CCC(C)NC(=O)C1CCC(CNS(=O)(=O)c2ccc3c(c2)CC(C)N3C(C)=O)CC1 (configuration not stated)	none
Cc1ccc(S(=O)(=O)Nc2cc(Cl)c(O)c3ncccc23)cc1	Nrf2 inh 21µM
CC(C)NC(=O)N(C)C[C@H]1Oc2c(NC(=O)Cc3ccccc3)cccc2C(=O)N([C@H](C)CO)C[C@@H]1C	none
CCN(CC)S(=O)(=O)c1ccc2c(c1)N(CC(=O)Nc1cccc(C#N)c1)C(=O)CO2	none (no result: IL2 activator)
N=c1ccn2c(n1)OC1C(O)C(CO)OC12 (configuration not stated)	Nrf2 inh 0.18µM
O=C(Nc1noc2ccccc12)c1ccc(F)cc1	Nrf2 inh inconclusive (no result: IL2 activator)
COCCCNC(=O)C[C@H]1C[C@H](C(=O)N2CCCCC2)[C@@]2(CCc3ccccc3)c3[nH]c4cc(-c5ccco5)ccc4c3CCN2C1=O	Nrf2 inh 23.1µM
COCCC1CCCCN1C(=O)c1cccc(OC2CCN(S(C)(=O)=O)CC2)c1 (configuration not stated)	none
C/C(=C\C(=O)c1ccncc1)Nc1ccccc1O	Nrf2 activator 14.1µM
Cc1ccc(C(=O)OCc2nc3ccsc3c(=O)[nH]2)o1	Nrf2 activator inconclusive, Nrf2 inh inconclusive
O=C(NCc1ccco1)c1ccc(COc2ccccc2Cl)cc1	Nrf2 inh inconclusive
Cc1ncc(CO)c2c1Oc1nc(-c3ccc(F)cc3)nc(SCc3ccc(F)cc3Cl)c1C2	none (no result: IL2 activator)
Cc1cccc(C(=O)N2N=C(c3ccc(NS(C)(=O)=O)cc3)CC2c2cccs2)c1 (configuration not stated)	Nrf2 inh 23µM
CCC(C)(C)C1CCc2[nH]nc(C(=O)NCCCNC(=O)OC(C)(C)C)c2C1 (configuration not stated)	Nrf2 inh 25.9µM
COc1ccc(NC(=O)Nc2cccc(OC)c2)cc1	none
CC(C)CC(=O)Nc1c(C(=O)N2CCN(c3ccccc3F)CC2)oc2ccccc12	Nrf2 inh 26µM (no result: IL2 activator)
COc1cccc(NC(=O)Nc2cc(Cl)ccc2C)c1	Nrf2 inh 18.4µM
Nc1c(Cl)cc(N=Nc2ccccc2)cc1Cl	Nrf2 activator 6.31µM, Nrf2 inh inconclusive
COc1ccc(CN(C(=O)Cc2c[nH]c3ccccc23)C(C(=O)NC2CCCCC2)c2ccc(C)o2)cc1 (configuration not stated)	A549 viability inconclusive, Nrf2 inh 12µM
COc1ccc(-n2c(C)nc3c(cnn3-c3ccc(C)cc3)c2=O)cc1	Nrf2 inh 18.4µM
Cc1csc2ncnc(NCCc3ccccn3)c12	none
Cc1cc(C)cc(NS(=O)(=O)c2csc(C(N)=O)c2)c1	Nrf2 inh inconclusive
COc1ccc(CN2CC(=O)N(c3ccccc3C)C2=S)cc1OC	Nrf2 inh inconclusive
CCOc1ccc(-c2noc(CCC(=O)O)n2)cc1	Nrf2 inh 3.3µM
Cc1nc2cc(-c3ccc(Cl)cc3)nn2c(C)c1CCC(=O)NC(C)c1ccc2c(c1)OCCO2 (configuration not stated)	Nrf2 inh 13µM
O=c1c2ccccc2nc2n1-c1ccccc1CCC2	none
CC(=NNC(=S)N1CCN(c2ccccn2)CC1)c1ccccn1	none
c1ccc(P(c2ccccc2)c2cnc3ccccn23)cc1	none (no result: IL2 activator, Nrf2 activator)
COc1cc(OC)c(C2SCCN2S(=O)(=O)c2ccc(F)cc2)cc1OC (configuration not stated)	none
CC(C)N(C(=O)[C@H]1C[C@H](CC(=O)NCCC2=CCCCC2)C(=O)N2CCc3c([nH]c4ccc(Cl)cc34)[C@]12C)C(C)C	A549 viability inconclusive, Nrf2 inh 20.6µM
COc1cc(NC(=O)Cn2c(-c3ccccc3)cc(C(C)=O)c2C)cc(OC)c1	none (no result: IL2 activator, Nrf2 inh)
C/C(=N\NC(=O)Cn1c(C)nc2ccccc21)c1cccs1	Nrf2 inh 16.4µM
COc1ccc(/C=C2/SC(=S)N(CCCC(=O)Nc3ccc(O)cc3)C2=O)cc1OC	IL2 activator 84.7, A549 viability inconclusive
COc1ccc(Br)cc1/C=C/C(=O)c1ccc(NC(C)=O)cc1	Nrf2 activator inconclusive, A549 viability 8.2µM, Nrf2 inh 5.2µM
Cc1ccc(N2CCn3c2nc2c3c(=O)n(CCCc3ccccc3)c(=O)n2C)cc1	none (no result: IL2 activator)
S=c1[nH]nc(-c2ccncc2)n1/N=C/C=C/c1ccco1	Nrf2 activator inconclusive
CC(=O)c1sc(NC(=O)CCS(=O)(=O)c2ccccc2)nc1C	Nrf2 activator inconclusive, A549 viability inconclusive, Nrf2 inh 21µM
Cc1cc(Nc2cccc(C(F)(F)F)c2)nc2ccc(NC(=O)c3cccnc3)cc12	A549 viability inconclusive, Nrf2 inh 20.6µM (no result: IL2 activator)
CCOC(=O)c1ccc(N2C(=O)c3[nH]nc(-c4ccc(C)cc4)c3C2c2ccc(O)c(OCC)c2)cc1 (configuration not stated)	Nrf2 inh 20.6µM (no result: IL2 activator)
COc1cccc(N2CCN(C(=O)c3ccc4c(Cl)c5c(nc4c3)CCCC5)CC2)c1	none (no result: IL2 activator)
Cc1ccc(NS(=O)(=O)c2cc3c(cc2Cl)CCC(=O)N3)cc1Cl	none (no result: IL2 activator, Nrf2 activator)
Cc1nc2ncnn2c(C)c1CCC(=O)N1CCN(c2ccccn2)CC1	none
CCCCCc1ccc(OCCCC[n+]2ccccc2)c(CCCCC)c1	A549 viability inconclusive, Nrf2 inh 18µM
COc1ccc(NC(=O)CSc2ncccc2C(=O)O)cc1OC	none (no result: IL2 activator, Nrf2 inh)
COc1ccc(N2CCN(C(=O)Oc3ccc([N+](=O)[O-])cc3)CC2)cc1	none (no result: A549 viability, Nrf2 inh)
CCOc1ccc(-c2nc(CSCC(=O)N3CCN(c4ccc(F)cc4)CC3)c(C)o2)cc1	none (no result: IL2 activator, Nrf2 inh)
